Screens from PubChem BioAssay.
gsp antagonist – qHTS for Antagonists of gsp, the Etiologic Mutation Responsible for Fibrous Dysplasia/McCune-Albright Syndrome: qHTS; Potency, µM (highest dose often 76.9 µM), without a hit: at the highest dose activity change, negative = inhibition, most hits filed as inhibitors; gsp-mutant cells, cAMP HTRF, 30 min; 340,000 compounds, 0.4% hits; calls by dose curve; cell line not stated here;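 note: intracellular cAMP measured with PDE inhibitor Ro 20-1724 present during compound exposure; potency is the fitted concentration of half-maximal effect; % is set by controls: 0 for no effect and ±100 for the full control effect; nearly all actives have a fitted effect of over 65% in size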
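HTRF cAMP measurement after 30 min RT detection following 30 min, 37C compound treatment alongside […] (added as 300 uM solution) in G418-selected cells seeded at 2000/well and grown 16–24 h.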
BRCA1 expr up – qHTS Assay to Identify Small Molecule Activators of BRCA1 Expression | MCF7-BRCA1-FFLuc reporter, luminescence, 48 h; response scale: scaled: vehicle 0%, 10 µM genistein 100% | Potency, µM (titrated, usually from 46.1 µM), for the others: top-dose activation, most hits filed as activators | 380,000 compounds, 1.1% hits | AID 624202, 2012; note: potency is the fitted concentration of half-maximal effect; nearly all actives have a fitted effect of over 80% in size
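First, MCF7-BRCA1-FFLuc cells (2000/well) attach for 2 h; next, compounds are pin-added and incubated 48 h at 37 °C; finally, luciferase reagent is added and luminescence read after 15 min.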
gsp ag – qHTS for Agonist of gsp, the Etiologic Mutation Responsible for Fibrous Dysplasia/McCune-Albright Syndrome: qHTS; gsp mutant cells, cAMP HTRF, 30 min; Potency, µM (highest dose often 76.9 µM), for the others: at the top dose activation (cAMP increase), usual class: activators; 340,000 compounds, 0.13% hits; active = well fitted activation curve with a large enough effect; inconclusive = small, poorly fitted or top-dose-only effect, or another doubt; inactive = no such curve, though single readings can be large or run the other way; cell line not stated here;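 note: phosphodiesterase inhibitor Ro 20-1724 added with compounds to block cAMP breakdown; potency is the fitted concentration of half-maximal effect; nearly all actives have a fitted effect of over 60% in size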
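Cells stably selected in G418 were plated at 2000/well, grown 16-24 hr, then given compounds in DMSO with the PDE inhibitor […] (300 uM solution added) for 30 min at 37C; cAMP was read by HTRF.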
IDH1 R132H inh – qHTS for Inhibitors of mutant isocitrate dehydrogenase 1 (IDH1): qHTS; 390,000 compounds, 0.093% hits; Potency, µM (top dose mostly 76.6 µM), for the others: at the top dose activity change, negative = inhibition, actives largely listed as inhibitors; IDH1-R132H enzyme, NADPH consumption, diaphorase/resazurin fluorescence; AID 602179, 2012; note: potency is the fitted concentration of half-maximal effect; % is set by controls: 0 for no effect and ±100 for the full control effect; nearly all actives have a fitted effect of over 65% in size
Target sequence (O75874 whole entry R132H, stated change not applied): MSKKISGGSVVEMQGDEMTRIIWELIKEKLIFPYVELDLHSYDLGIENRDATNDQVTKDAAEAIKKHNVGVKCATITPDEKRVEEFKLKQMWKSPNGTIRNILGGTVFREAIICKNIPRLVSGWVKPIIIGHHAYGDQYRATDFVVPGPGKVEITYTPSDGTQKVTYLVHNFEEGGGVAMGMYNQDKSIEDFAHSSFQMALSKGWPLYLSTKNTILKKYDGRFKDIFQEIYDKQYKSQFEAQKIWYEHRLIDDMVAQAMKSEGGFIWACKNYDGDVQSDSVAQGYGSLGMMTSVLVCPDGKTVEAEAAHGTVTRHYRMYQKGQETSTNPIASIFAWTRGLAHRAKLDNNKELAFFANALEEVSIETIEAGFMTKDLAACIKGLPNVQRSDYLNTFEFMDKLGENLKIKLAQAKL
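IDH1-R132H (0.5 ug/mL) preincubated 30 min with compound, then NADPH (0.016 mM) and alpha-KG (2 mM) added; 80 min at RT, pH 7.5. Remaining NADPH coupled via diaphorase/resazurin to fluorescence (540/590 nm); concentration-response curves normalized to no-enzyme control.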
IL2 activator – qHTS of IL-2 Activators; 360,000 compounds, 0.065% hits; activation, % (series mostly up to about 46 µM); IL-2 activation reporter assay, cell-based qHTS; stimulated with anti-CD3/CD4/CD28 beads; in transgenic mouse T cells; in the data active = activation above about 50%; inconclusive = mostly about 30% to 49%; note: 0% is about no effect
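Unstimulated transgenic mouse T cells preincubated 60 min with compound, then stimulated with anti-CD3/anti-CD4-coated beads plus anti-CD28 for 18 h at 37 degrees C. IL-2 response read as EGFP and DsRed fluorescence by plate cytometry.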
Active calls of the source: *; ? = inconclusive; · = not tested or not shown; ! = a repeat was not active; [ ] = dose if it differs, or a comment. Rows were chosen to be rich in hits. Some 1.5% of all compounds tested hit in one or more screens of this group. Unless noted, calls come from the whole dose curve; as a rule, active = well fitted curve in the direction sought with a large enough effect; inconclusive = small, poorly fitted or top-dose-only effect, or another doubt; inactive = no such curve, though single readings can be large; an effect the other way counts as inactive or inconclusive.

SMILES	gsp antagonist	BRCA1 expr up	gsp ag	IDH1 R132H inh	IL2 activator
O=C(NCCc1ccccc1)c1ccc(Cl)cc1[N+](=O)[O-]	5%	?	-2%	5%	0
COc1cc2nc(N3CCCCC3)nc(NC3CCN(Cc4ccccc4)CC3)c2cc1OC	·	-59%	·	·	·
O=C(/C=C/c1ccccc1)c1ccc2c(c1)OCCCCO2	-15%	2.2µM*	-6%	0%	-4
CC(=O)Nc1cccc(OCC(=O)Nc2ccccc2)c1	6%	?	?	-2%	0
O=C1/C(=C/c2cccnc2)Oc2cc(OS(=O)(=O)c3ccc(F)cc3)ccc21	?	-36%	-21%	?	0
O=C(N/N=C\c1ccc(Oc2ccccc2)cc1)c1csnn1	-2%	13µM*	-56%	-1%	-1
Cn1cccc1C(=O)C(=O)Nc1ccc(F)c(F)c1	-8%	5.6µM*	-17%	0%	0
O=C(Nc1nnc(Cc2ccccc2)s1)c1cccs1	5%	?	7%	1%	1
CCN(C(=O)Cn1c(SCC(=O)Nc2ccc(OC)cc2)nc2ccccc21)c1cccc(C)c1	·	·	·	0%	·
O=S(=O)(c1ccc(C(F)(F)F)cc1)N1CCN(c2nc(-c3cccs3)nc3ccccc23)CC1	·	0%	·	·	·
O=c1c2ccccc2oc2cc(NCCCN3CCOCC3)ccc12	2%	5.6µM*	·	3%	0
Cc1cc(C(=O)Nc2cccnc2)no1	7%	2%	0%	7%	-1
CC(C)C[C@@H](CN1CCC[C@H]1CN1C(=O)C(=O)NC[C@@H]1Cc1ccc(O)cc1)N1C[C@H](Cc2ccccc2)N(CC2CCCCCC2)C(=O)C1=O	·	-52%	·	·	-1
O=c1oc2ccccc2cc1-c1nc(-c2ccccc2)no1	2%	13µM*	1%	0%	-1
Cn1c(=O)c2cc(NC(=O)CCc3cccnc3)ccc2n1Cc1ccc(F)cc1	·	1%	·	·	0
COc1ccc(C(=O)c2ccc(OC)cc2O)c(O)c1	-20%	10µM*	12%	1%	-1
Cc1sc(NC(=O)c2ccco2)c(C(c2cccnc2)N2CCN(CCO)CC2)c1C (configuration not stated)	-4%	-19%	2%	5%	0
CN(C)S(=O)(=O)c1ccc(NC(=O)c2ccccn2)cc1	-4%	?	2%	10%	-4
N#Cc1ccc(N2Cc3ccccc3C2=NC(=O)c2cccnc2Cl)cc1	-7%	13µM*	2%	-6%	-1
O=C1C2CC=CCC2C(=O)N1c1ccc(N2CCN(c3ccccn3)CC2)c([N+](=O)[O-])c1 (configuration not stated)	22µM*	-15%	-1%	6%	-1
O=C(c1ccco1)N1CCN(C(=O)c2ccc(-c3ccccc3Cl)o2)CC1	-14%	8.9µM*	-11%	6%	1
O=C(Nc1ccc(F)cc1F)c1ccc2c(=O)n3c(nc2c1)CCC3	-10%	75%	-2%	-3%	-2
CCC(=O)c1ccc(OCC(=O)Nc2cccc(S(=O)(=O)N(C)c3ccccc3)c2)cc1	28µM*	0%	-3%	6%	-1
CN(C)CCCN(C(=O)c1ccco1)c1nc(-c2ccc(Cl)cc2)cs1	-1%	35%	10%	5%	-1
Cc1cc(C)n(CC(O)COc2ccc(Cl)cc2Cl)n1 (configuration not stated)	12%	11µM*	-5%	2%	-1
SMILES	gsp antagonist	BRCA1 expr up	gsp ag	IDH1 R132H inh	IL2 activator
CCOC(=O)NC(=O)/C(C#N)=C\Nc1ccc(Cl)cc1Cl	1%	13µM*	?	-9%	0
CCOc1cc2ccccc2cc1C(=O)OCC(=O)Nc1ccc(Br)cc1	·	19%	·	·	·
CC(C)c1nnc(NC(=O)CCC(=O)N2CCC(Cc3ccccc3)CC2)s1	-6%	-1%	15%	0%	0
COc1cccc(C(=O)Nc2nnc(-c3ccccc3)s2)c1OC	-9%	1.8µM*	?	15%	-2
Nc1nc(SCc2ccccc2)ns1	-2%	11µM*	-24%	1%	0
Nc1ccccc1-c1nc2ccccc2[nH]1	-12%	?	0%	12%	-2
CCOC(=O)NC(=O)/C(C#N)=C\Nc1sccc1C(=O)OC	0%	-8%	-1%[15.4 µM]	5%	-2
CCN(CC)S(=O)(=O)c1ccc(NC(=O)c2cc3ccc4cccnc4c3[nH]2)cc1	·	·	·	-14%	·
Cc1cccc(NC(=O)c2cnn3ccccc23)c1C	1%	13µM*	?	0%	-1
O=C(NC(=S)Nc1ccc2oc(-c3ccncc3)nc2c1)c1ccccc1F	32µM*	-2%	0%	9%	3
CN(C)CCNC(=O)c1sc2nc(-c3ccccc3)cc(C(F)(F)F)c2c1N	7%	-72%	?	-10%	-1
COc1ccc(CCNC(=O)c2cnn3c2NC(=C2CC2)C=C3C(F)F)cc1OC	·	0%	·	·	·
O=C(Nc1ccc2ncccc2c1)c1cccc(Br)c1	-5%	2.2µM*	-8%	7%	1
COc1ccc(OC)c(CNC(=O)C2COc3ccccc3C2)c1 (configuration not stated)	·	·	·	10%	·
N#C/C(C(=O)c1ccccc1)=C1/CCCN1	4%	31%	3%	-2%	-1
CC1CCC/C(=N\Nc2ccc(Cl)c(C(=O)O)c2)C1 (configuration not stated)	4%	5µM*	9%[15.4 µM]	6%	-1
COc1cccc(-c2ncc3ccccc3c2COC(=O)CCCC(=O)O)c1	-4%	11%	·	11%	0
CC(C)c1ccc(NC(=O)COc2ccccn2)cc1	14%	4µM*	-1%	-2%	0
O=C(NNC(=S)Nc1ccccc1Cl)c1ccccc1Cl	-1%	10µM*	-21%	4%	-3
O=C(COc1ccc2c3c(c(=O)oc2c1)CCCC3)NCc1ccccn1	-16%	2%	-5%	-10%	0
Cc1ccc(SCc2nc3ccccc3[nH]2)cc1	-6%	3.5µM*	24%	-2%	-3
O=[N+]([O-])c1cccc(-c2nc3ccc([N+](=O)[O-])cc3[nH]2)c1	-25%	5µM*	?	25%	-1
